Experimental data taken from PubChem BioAssay (Tox21).
Inconclusive results are not listed. The source made the active and inactive calls. Unless noted, calls follow the shape of the dose curve; as a rule, active = well fitted curve in the direction sought with a large enough effect in the repeat runs; inconclusive = weak or mixed curves; inactive = no such curve, though single readings can be large; an effect the other way counts as inactive or inconclusive.

Key:
[1] = A CellTox Green Cytotoxicity Assay to monitor cytotoxicity in HepG2 cells - 8 hour (AID 1224890); settings: CellTox Green fluorescence; series mostly up to 76.8 µM; also: nearly all actives have a fitted effect of over 45% in size
In short: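 HepG2, 600 cells/well premixed w/ CellTox Green; 5 h settle, 37 C/5% CO2; pintool cpd add (DMSO); 37 C, 40 h; fluorescence read at 0, 8, 16, 24, 32, 40 h.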

[2] = qHTS assay to identify small molecule antagonists of the estrogen receptor alpha (ER-alpha) signaling pathway using the BG1 cell line in the presence of 0.1 nM 17-beta-estradiol - cell viability counter screen (AID 1259241); settings: VM7Luc4E2 (BG1) viability, CellTiter-Fluor protease, 22 h, 0.1 nM estradiol agonist added; series mostly up to 92.4 µM; also: nearly all actives have a fitted effect of over 40% in size
In short: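 Viability in VM7Luc4E2 cells after 22 hr compound exposure under 0.1 nM 17beta-estradiol stimulation, by CellTiter-Fluor.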

[3] = molecular target: Estrogen receptor (Homo sapiens) (UniProt P03372); test: qHTS assay to identify small molecule antagonists of the estrogen receptor alpha (ER-alpha) signaling pathway using the BG1 cell line in the presence of 0.1 nM 17-beta-estradiol (AID 1259244); settings: VM7Luc4E2 (BG1) ERE-luciferase, antagonist mode, 0.1 nM E2, 22 h; series mostly up to 92.4 µM; also: nearly all actives have a fitted effect of over 50% in size
In short: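 Luminescence after ONE-Glo (30 min, room temperature) measured ERE-luciferase activity in VM7Luc4E2 cells treated 22 h with compound and 0.1 nM final 17beta-estradiol as stimulator.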

[4] = qHTS assay to identify small molecule phospholipidosis (PLD) inducers (AID 1259344; active = well fitted curve in the direction sought with a large enough effect; an effect the other way counts as inactive or inconclusive); settings: HepG2 phospholipidosis, LipidTOX Red imaging, 24 h; series mostly up to 38.3 µM
In short: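 Phospholipid accumulation was scored by imaging: fixed, Hoechst-counterstained HepG2 cells stained with LipidTOX Red after 24 h compound exposure at 37 C. Read-outs were pit count and pit intensity per well or per cell, with amiodarone and DMSO controls.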

[5] = qHTS assay to identify small molecule HDAC inhibitors (AID 1259364); settings: HCT-116 HDAC-Glo I/II luminescence, 2 h; series mostly up to 92.4 µM;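 also: wild-type HCT-116 cells with endogenous class I/II HDAC activity; top concentration of the series differs between compounds; nearly all actives have a fitted effect of over 45% in size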
In short: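 HCT-116 (wild type), 1,500 cells/well, overnight; compound 2 hr 37C 5% CO2; HDAC-Glo I/II reagent 30 min RT; luminescence readout.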

[6] = qHTS assay to identify small molecule HDAC inhibitors - cell viability counter screen (AID 1259365); settings: HCT-116 viability, CellTiter-Glo ATP luminescence, 2 h; series mostly up to 92.4 µM; also: nearly all actives have a fitted effect of over 50% in size
In short: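 Cytotoxicity was gauged in wild-type HCT-116 cells after a brief 2hr treatment with DMSO-dissolved compounds at 37C and 5% CO2, using CellTiter-Glo luminescence developed for 30min at room temperature.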

[7] = qHTS assay to identify small molecule agonists of the sonic hedgehog signaling (Shh) pathway - cell viability counter screen (AID 1259366); settings: NIH/3T3 Gli1-Luc viability, CellTiter-Fluor, 24 h; series mostly up to 92.4 µM; also: nearly all actives have a fitted effect of over 50% in size
In short: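 Stable Gli1-Luc NIH/3T3 clone, 2,000 cells/well. Compound exposure 24hr at 37C. Read-out: CellTiter-Fluor fluorescence.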

[8] = qHTS assay to identify small molecule antagonists of the androgen receptor (AR) signaling pathway using the MDA cell line in the presence of 0.5 nM R1881 - cell viability counter screen (AID 1259242); settings: MDA-kb2 viability, CellTiter-Fluor protease fluorescence, 16 h; series mostly up to 92.4 µM; also: nearly all actives have a fitted effect of over 45% in size
In short: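 Live-cell protease fluorescence, CellTiter-Fluor, 30 min at 37C. Cells: MDA-kb2, 3,000/well, preincubated 5 hr. Compounds plus 0.5 nM R1881 final, 16 hr, 37C, 0% CO2.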

[9] = qHTS assay to identify small molecule antagonists of the sonic hedgehog signaling (Shh) pathway - cell viability counter screen (AID 1259367); settings: NIH/3T3 Gli1-Luc viability, CellTiter-Fluor, 24 h; series mostly up to 92.4 µM; also: nearly all actives have a fitted effect of over 55% in size
In short: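 Viability was read by CellTiter-Fluor fluorescence in the same wells, reagent added 23 hr into compound treatment and incubated 1 hr at 37C. The 3T3 Gli1-Luc reporter cells (2,000/well) received conditioned medium after compound and ran 24 hr.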

[10] = molecular target: Androgen receptor (Homo sapiens) (UniProt P10275); test: qHTS assay to identify small molecule antagonists of the androgen receptor (AR) signaling pathway using the MDA cell line in the presence of 0.5 nM R1881 (AID 1259243); settings: MDA-kb2 MMTV-luciferase, R1881 0.5 nM, 16 h; series mostly up to 42.5 µM; also: nearly all actives have a fitted effect of over 50% in size
In short: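 MDA-kb2, MMTV-luc (AR/GR elements); 3,000 cells/well; cpd + 0.5 nM R1881 final; 16 hr 37C, 0% CO2; ONE-Glo 30 min RT; luminescence.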

Measured: Potency

Chain of Estrogen receptor (Homo sapiens) (P03372 whole entry, looked up): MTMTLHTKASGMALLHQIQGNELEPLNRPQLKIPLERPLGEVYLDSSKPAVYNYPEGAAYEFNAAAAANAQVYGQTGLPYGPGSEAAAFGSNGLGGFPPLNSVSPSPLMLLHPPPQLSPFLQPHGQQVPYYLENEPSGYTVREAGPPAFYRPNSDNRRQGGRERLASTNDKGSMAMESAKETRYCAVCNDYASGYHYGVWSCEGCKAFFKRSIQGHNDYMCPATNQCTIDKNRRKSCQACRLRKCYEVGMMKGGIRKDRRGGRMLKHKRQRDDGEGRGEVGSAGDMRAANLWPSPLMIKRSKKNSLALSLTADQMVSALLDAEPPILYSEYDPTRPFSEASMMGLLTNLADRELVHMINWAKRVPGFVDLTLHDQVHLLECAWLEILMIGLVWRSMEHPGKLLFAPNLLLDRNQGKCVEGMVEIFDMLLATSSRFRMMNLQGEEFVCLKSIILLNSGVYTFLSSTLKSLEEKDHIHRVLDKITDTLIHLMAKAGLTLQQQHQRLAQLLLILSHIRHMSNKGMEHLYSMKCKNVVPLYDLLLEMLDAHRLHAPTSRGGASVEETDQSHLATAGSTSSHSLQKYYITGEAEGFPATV
Chain of Androgen receptor (Homo sapiens) (P10275 whole entry, looked up): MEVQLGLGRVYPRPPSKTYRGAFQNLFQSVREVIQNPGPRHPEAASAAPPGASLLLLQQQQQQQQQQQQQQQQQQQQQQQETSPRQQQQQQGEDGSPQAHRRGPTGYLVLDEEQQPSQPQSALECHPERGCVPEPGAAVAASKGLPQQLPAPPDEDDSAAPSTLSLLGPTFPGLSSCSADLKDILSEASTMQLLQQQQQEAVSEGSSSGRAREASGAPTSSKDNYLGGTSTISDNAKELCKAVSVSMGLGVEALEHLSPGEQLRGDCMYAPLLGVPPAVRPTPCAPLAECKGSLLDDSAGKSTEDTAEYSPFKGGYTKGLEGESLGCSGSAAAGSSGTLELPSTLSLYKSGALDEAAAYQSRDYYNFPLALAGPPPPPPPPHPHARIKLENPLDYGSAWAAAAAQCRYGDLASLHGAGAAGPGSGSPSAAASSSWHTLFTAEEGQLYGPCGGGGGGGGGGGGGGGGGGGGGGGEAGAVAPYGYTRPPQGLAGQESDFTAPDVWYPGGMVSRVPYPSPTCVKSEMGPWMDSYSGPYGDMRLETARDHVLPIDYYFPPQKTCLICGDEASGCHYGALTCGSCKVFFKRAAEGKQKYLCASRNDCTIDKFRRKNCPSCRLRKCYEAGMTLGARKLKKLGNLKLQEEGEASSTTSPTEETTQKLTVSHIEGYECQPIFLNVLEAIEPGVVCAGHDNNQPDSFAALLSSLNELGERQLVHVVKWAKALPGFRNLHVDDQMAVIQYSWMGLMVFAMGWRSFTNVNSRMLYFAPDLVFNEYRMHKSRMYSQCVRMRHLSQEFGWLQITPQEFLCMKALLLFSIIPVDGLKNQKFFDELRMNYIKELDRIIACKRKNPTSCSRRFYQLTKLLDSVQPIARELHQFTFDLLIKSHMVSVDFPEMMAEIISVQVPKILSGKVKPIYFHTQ

CC(=O)NC(Cc1ccccc1)C(=O)O (centres undefined)
not listed: [8] | [9] | [10]
inactive: all other assays above

CC(C)c1cccc(O)c1
inactive: [1] | [2] | [3] | [5] | [6]

CC1=CC(=O)CCC1
not listed: [3] | [4] | [10]
inactive: all other assays above

CCCCCCCCCCCCI
not listed: [3] | [4] | [10]
inactive: all other assays above

C=C(C)C1CC=C(C)C(O)C1 (centres undefined)
inactive: [1] | [2] | [3] | [5] | [6]

CCCC(C)CO (centres undefined)
not listed: [3] | [4] | [8]
inactive: all other assays above

CCC(=O)c1cccc(Cl)c1
not listed: [3] | [4] | [10]
inactive: all other assays above

COC(=O)c1ccc(C(=O)OC)c(C(=O)OC)c1
not listed: [3] | [4] | [10]
inactive: all other assays above

CCn1c(=O)c2c(nc(/C=C/c3ccc(OC)c(OC)c3)n2C)n(CC)c1=O
not listed: [3] | [4] | [10]
inactive: all other assays above

CC(=O)O[C@H](CC(=O)[O-])C[N+](C)(C)C
inactive: [1] | [2] | [3] | [5] | [6] | [7]

CCCc1ccccc1O
not listed: [3] | [4] | [10]
inactive: all other assays above

COc1cc(C)cc(O)c1
not listed: [3] | [4] | [10]
inactive: all other assays above

OC[C@H]1O[C@@H]2O[C@H]3[C@H](O)[C@@H](O)[C@@H](O[C@H]4[C@H](O)[C@@H](O)[C@@H](O[C@H]5[C@H](O)[C@@H](O)[C@@H](O[C@H]6[C@H](O)[C@@H](O)[C@@H](O[C@H]7[C@H](O)[C@@H](O)[C@@H](O[C@H]8[C@H](O)[C@@H](O)[C@@H](O[C@H]9[C@H](O)[C@@H](O)[C@@H](O[C@H]1[C@H](O)[C@H]2O)O[C@@H]9CO)O[C@@H]8CO)O[C@@H]7CO)O[C@@H]6CO)O[C@@H]5CO)O[C@@H]4CO)O[C@@H]3CO
not listed: [3] | [4] | [10]
inactive: all other assays above

CCCCCCCCCCC1CO1 (centres undefined)
not listed: [3] | [4] | [10]
inactive: all other assays above

COC(=O)[C@H]1[C@H]2C[C@@H]3c4[nH]c5cc(OC)ccc5c4CCN3C[C@H]2C[C@@H](OC(=O)COc2ccc(OC)cc2)[C@@H]1OC
not listed: [8] | [10]
inactive: all other assays above

CC(CCO)CCCC(C)(C)O (centres undefined)
not listed: [3] | [4] | [10]
inactive: all other assays above

Nc1nc2c(ncn2CCC(CO)CO)c(=O)[nH]1
not listed: [8] | [10]
inactive: all other assays above

C=C(C)C(=O)OCCC(C)OC(=O)C(=C)C (centres undefined)
not listed: [4] | [8] | [10]
inactive: all other assays above

COc1cccc(Br)c1
inactive: [2] | [8] | [10] | [3] | [5] | [6]

CCCCCCCCCCCCCCCCCC(=O)OCCCCCCCCCCCCCC(C)C
not listed: [4] | [8] | [10]
inactive: all other assays above

C=CC(=O)N1CCOCC1
inactive: [1] | [2] | [5] | [6] | [7] | [9]

CCCCCCCCCCCCCCCCCCOCC(O)CO (centres undefined)
not listed: [1] | [10]
inactive: all other assays above

CC(C)CCCC(C)CCCC(C)CCCCC(C)CCCC(C)CCCC(C)C (centres undefined)
not listed: [3] | [8] | [10]
inactive: all other assays above

CC(C=O)Cc1ccc(C(C)C)cc1 (centres undefined)
inactive: [1] | [2] | [5] | [6] | [7] | [9]

NC(=O)CCCCC1CCSS1 (centres undefined)
not listed: [1] | [10]
inactive: all other assays above

NC(=O)c1ncn([C@@H]2O[C@H](CO)[C@@H](O)[C@H]2O)c1N
not listed: [1] | [10]
inactive: all other assays above
